{
  "source": "PubChem BioAssay (EPA / NIEHS)",
  "key": {"[1]": {"biological_target": "human Ephrin type-A Receptor 1 (EphA1), EPHA1 (gene 2041) (UniProt P21709)", "sequence (P21709 whole entry, looked up)": "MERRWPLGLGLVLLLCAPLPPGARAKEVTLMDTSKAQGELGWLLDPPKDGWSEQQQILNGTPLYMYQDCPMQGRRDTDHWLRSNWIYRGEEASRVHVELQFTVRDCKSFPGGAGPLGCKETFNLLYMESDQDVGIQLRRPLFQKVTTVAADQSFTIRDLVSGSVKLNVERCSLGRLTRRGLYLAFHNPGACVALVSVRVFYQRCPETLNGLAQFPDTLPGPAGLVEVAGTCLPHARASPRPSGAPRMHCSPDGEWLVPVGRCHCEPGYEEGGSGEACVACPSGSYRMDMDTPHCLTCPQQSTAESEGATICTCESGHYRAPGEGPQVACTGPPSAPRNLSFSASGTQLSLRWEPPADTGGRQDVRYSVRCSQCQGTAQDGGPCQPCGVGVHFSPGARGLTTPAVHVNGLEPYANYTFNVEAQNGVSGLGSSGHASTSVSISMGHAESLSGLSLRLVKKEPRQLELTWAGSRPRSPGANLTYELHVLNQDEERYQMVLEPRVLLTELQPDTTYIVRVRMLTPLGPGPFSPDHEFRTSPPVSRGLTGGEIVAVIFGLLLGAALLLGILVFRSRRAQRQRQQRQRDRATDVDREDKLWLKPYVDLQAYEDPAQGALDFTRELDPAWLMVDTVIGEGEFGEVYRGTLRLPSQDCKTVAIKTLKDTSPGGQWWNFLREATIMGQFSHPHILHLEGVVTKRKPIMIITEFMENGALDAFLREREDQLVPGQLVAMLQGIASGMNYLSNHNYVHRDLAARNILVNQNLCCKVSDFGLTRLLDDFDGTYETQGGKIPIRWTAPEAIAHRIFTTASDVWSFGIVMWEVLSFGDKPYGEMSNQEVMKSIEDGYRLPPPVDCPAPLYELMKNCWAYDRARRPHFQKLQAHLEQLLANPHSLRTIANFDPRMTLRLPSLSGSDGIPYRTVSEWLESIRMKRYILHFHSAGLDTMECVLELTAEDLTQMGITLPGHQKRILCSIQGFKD", "test": "NVS_ENZ_hEphA1: NovaScreen (NVS) Enzymatic Assay for human Ephrin type-A Receptor 1 (EphA1) (AID 2283158)", "method_in_brief": "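Chemicals first tested in duplicate at 25 uM against recombinant EphA1 with a fluorescent substrate; those passing threshold went to singleton dose-response topping at 50 uM. Activity read 1 h later as mobility-shift fluorescence, loss of signal relative to DMSO.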"}, "[2]": {"biological_target": "human Fibroblast Growth Factor Receptor 1 (FGFR1), FGFR1 (gene 2260) (UniProt P11362)", "sequence (P11362 whole entry, looked up)": "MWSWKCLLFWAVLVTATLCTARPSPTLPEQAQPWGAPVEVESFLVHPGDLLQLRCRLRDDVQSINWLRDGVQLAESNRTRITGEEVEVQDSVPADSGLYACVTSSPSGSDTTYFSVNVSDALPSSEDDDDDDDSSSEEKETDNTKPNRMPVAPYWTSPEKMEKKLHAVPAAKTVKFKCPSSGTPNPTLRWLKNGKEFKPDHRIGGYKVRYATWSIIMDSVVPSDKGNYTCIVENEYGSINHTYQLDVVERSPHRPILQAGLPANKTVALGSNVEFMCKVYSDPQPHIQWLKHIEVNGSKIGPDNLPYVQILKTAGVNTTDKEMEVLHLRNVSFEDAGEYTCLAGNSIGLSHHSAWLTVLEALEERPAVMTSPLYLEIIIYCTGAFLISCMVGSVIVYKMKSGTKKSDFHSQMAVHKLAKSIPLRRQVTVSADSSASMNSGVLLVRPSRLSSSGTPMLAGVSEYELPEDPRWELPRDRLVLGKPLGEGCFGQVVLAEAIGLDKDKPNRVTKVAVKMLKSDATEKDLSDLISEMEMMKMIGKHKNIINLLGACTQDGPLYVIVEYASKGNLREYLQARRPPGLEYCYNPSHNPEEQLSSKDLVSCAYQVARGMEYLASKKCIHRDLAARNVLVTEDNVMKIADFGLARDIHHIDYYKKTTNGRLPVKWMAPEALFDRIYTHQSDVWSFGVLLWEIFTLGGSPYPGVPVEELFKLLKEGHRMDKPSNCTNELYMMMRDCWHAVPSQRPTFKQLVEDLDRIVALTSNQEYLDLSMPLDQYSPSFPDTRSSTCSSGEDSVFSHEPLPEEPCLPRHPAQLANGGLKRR", "test": "NVS_ENZ_hFGFR1: NovaScreen (NVS) Enzymatic Assay for human Fibroblast Growth Factor Receptor 1 (FGFR1) (AID 2283159);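 on AC50: hits lower the signal so potencies describe inhibitors of the kinase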", "method_in_brief": "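Cell-free recombinant kinase with fluorescent substrate, product separated by electrophoretic mobility shift; read 1 hour after dosing, loss of signal relative to DMSO. Initial screen in duplicate at 25 uM, actives followed in concentration series.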"}, "[3]": {"biological_target": "Protein deacetylase HDAC6 (Homo sapiens) (UniProt Q9UBN7)", "sequence (Q9UBN7 whole entry, looked up)": "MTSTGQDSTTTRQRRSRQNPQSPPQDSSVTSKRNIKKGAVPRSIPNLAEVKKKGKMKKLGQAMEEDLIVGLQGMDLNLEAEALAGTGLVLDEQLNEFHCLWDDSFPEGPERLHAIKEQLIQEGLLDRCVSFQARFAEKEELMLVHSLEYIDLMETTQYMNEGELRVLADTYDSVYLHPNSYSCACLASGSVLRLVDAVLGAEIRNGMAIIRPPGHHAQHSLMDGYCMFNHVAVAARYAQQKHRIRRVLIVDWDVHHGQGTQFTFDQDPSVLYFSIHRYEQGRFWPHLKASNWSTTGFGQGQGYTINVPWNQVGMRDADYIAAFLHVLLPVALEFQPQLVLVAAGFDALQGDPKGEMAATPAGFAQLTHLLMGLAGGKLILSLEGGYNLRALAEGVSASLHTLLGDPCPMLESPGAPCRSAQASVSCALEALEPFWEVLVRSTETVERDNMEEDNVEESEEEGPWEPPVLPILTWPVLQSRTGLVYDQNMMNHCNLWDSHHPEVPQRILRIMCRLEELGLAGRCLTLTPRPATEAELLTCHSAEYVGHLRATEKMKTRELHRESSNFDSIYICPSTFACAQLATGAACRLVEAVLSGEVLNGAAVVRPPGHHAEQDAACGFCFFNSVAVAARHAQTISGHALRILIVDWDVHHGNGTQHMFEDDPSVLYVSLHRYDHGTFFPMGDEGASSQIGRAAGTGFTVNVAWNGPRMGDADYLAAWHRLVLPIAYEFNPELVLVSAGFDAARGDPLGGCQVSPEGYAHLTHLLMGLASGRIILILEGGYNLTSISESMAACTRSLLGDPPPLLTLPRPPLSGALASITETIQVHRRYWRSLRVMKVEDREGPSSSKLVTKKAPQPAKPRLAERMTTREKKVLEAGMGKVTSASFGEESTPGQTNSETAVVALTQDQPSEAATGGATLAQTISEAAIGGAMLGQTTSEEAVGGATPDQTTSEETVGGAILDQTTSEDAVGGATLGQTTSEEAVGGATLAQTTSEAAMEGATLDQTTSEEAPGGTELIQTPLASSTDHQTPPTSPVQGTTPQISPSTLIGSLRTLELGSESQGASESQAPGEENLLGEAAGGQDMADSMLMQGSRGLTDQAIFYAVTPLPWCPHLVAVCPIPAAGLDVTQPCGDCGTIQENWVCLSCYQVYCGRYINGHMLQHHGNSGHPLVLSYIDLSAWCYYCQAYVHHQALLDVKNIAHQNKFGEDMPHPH", "test": "NVS_ENZ_hHDAC6: NovaScreen (NVS) Enzymatic Assay for human Histone Deacetylase 6 (HDAC6) (AID 2283164)", "method_in_brief": "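Recombinant human HDAC6 with fluorescent substrate, 1 h; product separated from substrate by electrophoretic mobility shift. Primary screen in duplicate at 25 uM; actives retested singly in concentration-response up to 50 uM, fitted relative to DMSO.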"}, "[4]": {"biological_target": "Glycogen synthase kinase-3 beta (Homo sapiens) (UniProt P49841)", "sequence (P49841 whole entry, looked up)": "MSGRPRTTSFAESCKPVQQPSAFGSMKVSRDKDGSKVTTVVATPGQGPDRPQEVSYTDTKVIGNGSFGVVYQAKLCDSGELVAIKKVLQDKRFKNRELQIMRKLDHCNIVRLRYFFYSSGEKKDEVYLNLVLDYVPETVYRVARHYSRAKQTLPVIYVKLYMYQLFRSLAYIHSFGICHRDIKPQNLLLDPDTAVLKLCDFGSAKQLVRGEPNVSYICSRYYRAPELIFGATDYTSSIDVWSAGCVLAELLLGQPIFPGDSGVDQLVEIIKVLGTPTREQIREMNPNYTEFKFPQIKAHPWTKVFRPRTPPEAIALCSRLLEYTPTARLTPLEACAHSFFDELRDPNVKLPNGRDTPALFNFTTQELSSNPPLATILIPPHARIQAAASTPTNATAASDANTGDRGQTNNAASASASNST", "test": "NVS_ENZ_hGSK3b: NovaScreen (NVS) Enzymatic Assay for human Glycogen Synthase Kinase-3 beta (GSK3b) (AID 2283165)", "method": "(§1) NVS_ENZ_hGSK3b is a biochemical, single-readout assay that uses extracted gene-proteins in a cell-free assay. Measurements were taken 1 hour after chemical dosing in a 384-well plate.NVS_ENZ_hGSK3b is one of one assay component(s) measured or calculated from the NVS_ENZ_hGSK3b assay. It is designed to make measurements of enzyme activity, a form of enzyme reporter, as detected with fluorescence intensity signals by Fluorescence and electrophoretic mobility shift technology.Data from the assay component NVS_ENZ_hGSK3b was analyzed into 1 assay endpoint. This assay endpoint, NVS_ENZ_hGSK3b, was analyzed in the positive analysis fitting direction relative to DMSO as the negative control and baseline of activity. Using a type of enzyme reporter, loss-of-signal activity can be used to understand changes in the enzymatic activity as they relate to the gene GSK3B. Furthermore, this assay endpoint can be referred to as a primary readout, because this assay has produced multiple assay endpoints where this one serves a enzymatic activity function. To generalize the intended target to other relatable targets, this assay endpoint is annotated to the kinase intended target family, where the subfamily is serine/threonine kinase.\nBinding assays used specific radioligands (tritiated, iodinated) with non-radioactive competitive displacement ligands in agonist or antagonist protocols (as indicated) and various reference compounds and inhibitors to titrate specific binding to receptors and transporters. Most enzyme assays (CYPs, kinases, phosphatases, proteases, HDACs) used recombinant protein and specific substrates (fluorescence mostly, some colorimetric and radioactive) and inhibitors, followed by a biochemical separation of substrate and product. All assays for the biochemical HTS were initially run in duplicate at a single concentration (10 uM for CYP450 assays and 25 uM for all others). Assay-chemical combinations meeting a pre-defined threshold (e.g., 30% inhibition and other criteria defined below) were then run in singleton concentration-response format with maximum concentration of 20 uM for CYPs and 50 uM for all others. Each assay was run with positive and negative controls, and concurrent controls on every plate. The follow-up (secondary) screen tested active chemical-pairs in concentration series, as well as a few additional assays not tested in the primary screen, some selected negative inactives, and several cases re-run in the concentration series for confirmatory purposes."}, "[5]": {"biological_target": "human IkappaB Kinase alpha (IKKa), CHUK (gene 1147) (UniProt O15111)", "sequence (O15111 whole entry, looked up)": "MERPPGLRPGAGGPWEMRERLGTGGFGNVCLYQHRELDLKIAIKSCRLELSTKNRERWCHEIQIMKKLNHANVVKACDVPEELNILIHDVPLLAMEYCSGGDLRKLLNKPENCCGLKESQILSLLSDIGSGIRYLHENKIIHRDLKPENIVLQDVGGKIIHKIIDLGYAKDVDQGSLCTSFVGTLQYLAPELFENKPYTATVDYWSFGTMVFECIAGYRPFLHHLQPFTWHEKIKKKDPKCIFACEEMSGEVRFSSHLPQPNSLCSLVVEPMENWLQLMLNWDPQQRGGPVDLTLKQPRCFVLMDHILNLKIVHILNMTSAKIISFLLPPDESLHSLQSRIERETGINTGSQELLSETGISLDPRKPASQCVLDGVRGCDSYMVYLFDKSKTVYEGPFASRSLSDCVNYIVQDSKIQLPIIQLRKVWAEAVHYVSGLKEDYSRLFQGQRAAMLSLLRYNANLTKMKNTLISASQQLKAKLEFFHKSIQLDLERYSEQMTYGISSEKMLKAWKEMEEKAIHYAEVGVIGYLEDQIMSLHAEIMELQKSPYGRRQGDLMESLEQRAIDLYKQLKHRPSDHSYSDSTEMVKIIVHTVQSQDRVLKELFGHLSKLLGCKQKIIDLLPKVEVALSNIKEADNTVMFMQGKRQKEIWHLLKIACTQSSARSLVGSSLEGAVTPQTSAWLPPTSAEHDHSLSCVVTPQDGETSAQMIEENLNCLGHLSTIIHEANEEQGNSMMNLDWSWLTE", "test": "NVS_ENZ_hIKKa: NovaScreen (NVS) Enzymatic Assay for human IkappaB Kinase alpha (IKKa) (AID 2283167)", "method_in_brief": "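Cell-free recombinant human IKKa with fluorescent substrate, product separated by electrophoretic mobility shift; read 1 hour after dosing. Primary screen duplicate at 25 uM, actives then concentration-response up to 50 uM; loss of signal relative to DMSO.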"}, "[6]": {"biological_target": "human Insulin Receptor (InsR), INSR (gene 3643) (UniProt P06213)", "test": "NVS_ENZ_hInsR: NovaScreen (NVS) Enzymatic Assay for human Insulin Receptor (InsR) (AID 2283168)", "method": "as §1, with “NVS_ENZ_hInsR” for “NVS_ENZ_hGSK3b”, “plate.NVS_ENZ_hInsR” for “plate.NVS_ENZ_hGSK3b”, “NVS_ENZ_hInsR,” for “NVS_ENZ_hGSK3b,”, “INSR.” for “GSK3B.”, “receptor tyrosine” for “serine/threonine”, “kinase. […]” for “kinase.”"}, "[7]": {"biological_target": "human Janus Kinase 2 (Jak2), JAK2 (gene 3717) (UniProt O60674)", "test": "NVS_ENZ_hJak2: NovaScreen (NVS) Enzymatic Assay for human Janus Kinase 2 (Jak2) (AID 2283169)", "method": "as §1, with “NVS_ENZ_hJak2” for “NVS_ENZ_hGSK3b”, “plate.NVS_ENZ_hJak2” for “plate.NVS_ENZ_hGSK3b”, “NVS_ENZ_hJak2,” for “NVS_ENZ_hGSK3b,”, “JAK2.” for “GSK3B.”, “non-receptor tyrosine” for “serine/threonine”, “kinase. […]” for “kinase.”"}, "[8]": {"biological_target": "human c-Jun N-terminal Kinases (JNK2), MAPK9 (gene 5601) (UniProt P45984)", "sequence (P45984 whole entry, looked up)": "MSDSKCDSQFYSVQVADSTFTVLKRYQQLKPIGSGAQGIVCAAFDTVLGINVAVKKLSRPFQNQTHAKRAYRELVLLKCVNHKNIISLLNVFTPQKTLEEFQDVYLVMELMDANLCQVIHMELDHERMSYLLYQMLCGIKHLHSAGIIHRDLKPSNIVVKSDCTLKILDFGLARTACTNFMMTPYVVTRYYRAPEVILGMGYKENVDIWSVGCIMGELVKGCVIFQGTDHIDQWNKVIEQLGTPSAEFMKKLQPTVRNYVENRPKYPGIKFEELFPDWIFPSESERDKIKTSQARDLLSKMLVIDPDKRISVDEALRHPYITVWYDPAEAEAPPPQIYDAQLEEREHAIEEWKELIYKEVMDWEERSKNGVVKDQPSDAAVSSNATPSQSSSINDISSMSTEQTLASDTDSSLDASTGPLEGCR", "test": "NVS_ENZ_hJNK2: NovaScreen (NVS) Enzymatic Assay for human c-Jun N-terminal Kinases (JNK2) (AID 2283171)", "method_in_brief": "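Cell-free recombinant human JNK2 activity assay; fluorescent substrate and product separated by electrophoretic mobility shift, read 1 h after dosing. Primary duplicate screen at 25 uM; actives run in concentration-response up to 50 uM, relative to DMSO.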"}, "[9]": {"biological_target": "Histone deacetylase 3 (Homo sapiens) (UniProt O15379)", "sequence (O15379 whole entry, looked up)": "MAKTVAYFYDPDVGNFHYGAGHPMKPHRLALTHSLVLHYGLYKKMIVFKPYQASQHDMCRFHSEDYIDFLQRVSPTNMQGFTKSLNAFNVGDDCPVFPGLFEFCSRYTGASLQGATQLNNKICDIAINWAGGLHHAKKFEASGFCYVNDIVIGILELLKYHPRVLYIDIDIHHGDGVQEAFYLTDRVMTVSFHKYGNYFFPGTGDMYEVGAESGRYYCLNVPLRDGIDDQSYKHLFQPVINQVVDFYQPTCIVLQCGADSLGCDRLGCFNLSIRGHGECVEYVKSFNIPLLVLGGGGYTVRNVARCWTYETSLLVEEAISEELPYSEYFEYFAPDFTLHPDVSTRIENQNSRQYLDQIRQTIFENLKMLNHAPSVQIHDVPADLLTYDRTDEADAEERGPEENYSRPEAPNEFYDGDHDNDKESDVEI", "test": "NVS_ENZ_hHDAC3: NovaScreen (NVS) Enzymatic Assay for human Histone Deacetylase 3 (HDAC3) (AID 2283163)", "method_in_brief": "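Recombinant human HDAC3 with fluorescent substrate, 1 h after dosing; product separated from substrate by electrophoretic mobility shift and read by fluorescence. Primary screen at 25 uM in duplicate; actives (e.g. ≥30% inhibition) retested in concentration-response up to 50 uM.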"}, "[10]": {"biological_target": "human FYN Proto-Oncogene, Src family Tyrosine Kinase (Fyn), FYN (gene 2534) (UniProt P06241)", "test": "NVS_ENZ_hFyn: NovaScreen (NVS) Enzymatic Assay for human FYN Proto-Oncogene, Src family Tyrosine Kinase (Fyn) (AID 2283161)", "method_in_brief": "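Recombinant enzyme with fluorescent substrate, product separated by electrophoretic mobility shift; read 1 h after dosing. Duplicate 25 uM single-point screen, actives retested in concentration series; loss of signal vs DMSO.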"}},
  "note": "Inconclusive results are not listed. Activity calls are given as the source filed them. How the source made its calls: active means hit-call score of the fitted dose curve at least 0.9, where 1 is the maximum; inconclusive means response in the unintended direction; inactive means score below 0.9.",
  "data": [
    {"smiles": "N#Cc1cccnc1", "values": [
      {"measurement": "outcome", "setting": "[1]", "result": "inactive"},
      {"measurement": "outcome", "setting": "[2]", "result": "inactive"},
      {"measurement": "outcome", "setting": "[3]", "result": "inactive"},
      {"measurement": "outcome", "setting": "[4]", "result": "inactive"},
      {"measurement": "outcome", "setting": "[5]", "result": "inactive"},
      {"measurement": "outcome", "setting": "[6]", "result": "inactive"},
      {"measurement": "outcome", "setting": "[7]", "result": "inactive"},
      {"measurement": "outcome", "setting": "[8]", "result": "inactive"}
    ]},
    {"smiles": "c1ccc2sc(SNC3CCCCC3)nc2c1", "values": [
      {"measurement": "AC50", "setting": "[1]", "result": "13.9 µM (active)"}
    ]},
    {"smiles": "Nc1ccc(N)cc1", "values": [
      {"measurement": "outcome", "setting": "[1]", "result": "inactive"}
    ]},
    {"smiles": "Oc1cc(Cl)c(Cl)cc1Cl", "values": [
      {"measurement": "outcome", "setting": "[9]", "result": "inactive"},
      {"measurement": "outcome", "setting": "[4]", "result": "inactive"}
    ]},
    {"smiles": "CCOP(=O)(OCC)OC(=CCl)c1ccc(Cl)cc1Cl", "values": [
      {"measurement": "outcome", "setting": "[1]", "result": "inactive"}
    ]},
    {"smiles": "CC(C)(C#N)N=NC(C)(C)C#N", "values": [
      {"measurement": "outcome", "setting": "[1]", "result": "inactive"}
    ]},
    {"smiles": "CCCCCCCCCCCCc1cccc(S(=O)(=O)O)c1", "values": [
      {"measurement": "AC50", "setting": "[1]", "result": "32.9 µM (active)"},
      {"measurement": "AC50", "setting": "[2]", "result": "11.4 µM (active)"},
      {"measurement": "AC50", "setting": "[3]", "result": "13.7 µM (active)"},
      {"measurement": "AC50", "setting": "[4]", "result": "25.3 µM (active)"},
      {"measurement": "AC50", "setting": "[5]", "result": "40.9 µM (active)"}
    ]},
    {"smiles": "CCCCCCCCCCCCOS(=O)(=O)O", "values": [
      {"measurement": "AC50", "setting": "[2]", "result": "13.9 µM (active)"},
      {"measurement": "outcome", "setting": "[3]", "result": "inactive"}
    ]},
    {"smiles": "CC1CC(=O)O1", "note": "(stereo not drawn)", "values": [
      {"measurement": "outcome", "setting": "[1]", "result": "inactive"}
    ]},
    {"smiles": "OC[P+](CO)(CO)CO", "values": [
      {"measurement": "outcome", "setting": "[1]", "result": "inactive"}
    ]},
    {"smiles": "O=C(N[C@H]1CN2CCC1CC2)c1ccc2c(c1)OCCO2", "values": [
      {"measurement": "outcome", "setting": "[1]", "result": "inactive"},
      {"measurement": "outcome", "setting": "[2]", "result": "inactive"},
      {"measurement": "outcome", "setting": "[10]", "result": "inactive"},
      {"measurement": "outcome", "setting": "[8]", "result": "inactive"}
    ]},
    {"smiles": "Nc1c(Oc2ccccc2)cc(O)c2c1C(=O)c1ccccc1C2=O", "values": [
      {"measurement": "outcome", "setting": "[1]", "result": "inactive"}
    ]},
    {"smiles": "CC(C)(C)c1ccccc1O", "values": [
      {"measurement": "outcome", "setting": "[4]", "result": "inactive"}
    ]},
    {"smiles": "Clc1cccc(Cl)c1Cl", "values": [
      {"measurement": "outcome", "setting": "[1]", "result": "inactive"},
      {"measurement": "outcome", "setting": "[2]", "result": "inactive"},
      {"measurement": "outcome", "setting": "[5]", "result": "inactive"}
    ]},
    {"smiles": "CCCCC(CC)COC(=O)Cl", "note": "(stereo not drawn)", "values": [
      {"measurement": "outcome", "setting": "[1]", "result": "inactive"}
    ]},
    {"smiles": "O=c1oc2ccccc2c(O)c1C(CC(O)c1ccc(-c2ccc(Br)cc2)cc1)c1ccccc1", "note": "(stereo not drawn)", "values": [
      {"measurement": "outcome", "setting": "[1]", "result": "inactive"}
    ]},
    {"smiles": "ClCCCCl", "values": [
      {"measurement": "AC50", "setting": "[1]", "result": "10.5 µM (active)"}
    ]},
    {"smiles": "O=C(O)C1(c2ccc3c(c2)OC[C@H](Cc2ccc(-c4ccccc4)cc2)[C@H]3O)CCCC1", "values": [
      {"measurement": "outcome", "setting": "[2]", "result": "inactive"}
    ]},
    {"smiles": "COc1nn(C(=O)NS(=O)(=O)c2ccccc2OC(F)(F)F)c(=O)n1C", "values": [
      {"measurement": "outcome", "setting": "[2]", "result": "inactive"}
    ]},
    {"smiles": "c1ccc(-c2cccc(-c3ccccc3)c2)cc1", "values": [
      {"measurement": "AC50", "setting": "[1]", "result": "2.51 µM (active)"}
    ]}
  ]
}
